Shown are actives, neighbours in structure and some others; about 2.2% of the full set was active somewhere.
BaF3 tox: counter-screen for JAK2V617F inhibitors: parental Ba/F3 viability inhibitors. 220,000 tested, 1.1% active. CellTiter-Glo ATP luminescence. inhibition, % at 5.6 µM;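 active = inhibition above a per-campaign cutoff, the mean inhibition of all tested compounds plus 3 SD, cut at about 27% in these data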;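 also: 0% = DMSO wells and 100% = JAK Inhibitor I control wells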
APP 5UTR inh: APP translation inhibition. 190,000 tested, 0.82% active. SH-SY5Y APP 5'UTR-luciferase reporter, luminescence. inhibition, % at 2 µM;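 active = inhibition above a set limit, derived from the sample mean plus 3 SD, cut at about 45% in these data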
Ba/F3 V617F tox: reduce viability of Ba/F3 cells dependent on JAK2V617F. Ba/F3 EpoR-JAK2V617F viability, ATP luminescence. inhibition, % at 5.6 µM. 220,000 tested, 1.1% active. AID 1446;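 active = inhibition above the campaign mean plus 3 SD over all tested compounds, cut at about 24% in these data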;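 also: cytokine-independent growth of Ba/F3 cells driven by EpoR plus mutant JAK2; 0% = DMSO-treated cells and 100% = JAK inhibitor I control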
aSyn UTR inh: 5' untranslated region of α-synuclein, MLPCN primary screen; inhibition, % (tested at 7.5 µM); 300,000 tested, 0.82% active; AID 1813; alpha-synuclein 5'UTR reporter, inhibitor activity; in the data active = inhibition above about 60%;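 also: H4 neuroglioblastoma cells stably carrying SNCA 5'UTR luciferase fusion; 0% = DMSO wells and 100% = positive control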
KLF5 inh: kruppel-like factor 5 inhibition | 290,000 tested, 0.23% active | inhibition, % at 5 µM | AID 1700 | DLD-1 KLF5 promoter-luciferase reporter, luminescence;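 active = inhibition above a per-plate limit of that plate's mean compound inhibition plus 3 SD, cut at about 60% in these data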;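 also: 0% = DMSO wells and 100% = LY294002 at 200 µM; higher means less KLF5 promoter-driven luciferase light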
IEC-6 cytotox: kills IEC-6 intestinal cells in KLF5 counter-screen; inhibition, % at 5 µM; IEC-6 cytotoxicity, luminescence viability; 290,000 tested, 0.78% active;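 also: 0% = plate median of test compound wells and 100% = cytotoxic reference compound wells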
IEC-6 cytotox cf: confirmation of cytotoxic compounds in rat IEC-6 intestinal epithelial cells. shares compounds with IEC-6 cytotox. IEC-6 rat intestinal epithelial viability, luminescence. inhibition, % at 5 µM. 1,900 tested, 63% active;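 also: 0% = vehicle and 100% = reference cytotoxic drug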
Starred values were filed as active, the others as inactive; ? = inconclusive; nt = no result shown. Rule as the data show it, unless noted: active = inhibition above about 22%; inactive = the rest.

SMILES	BaF3 tox	APP 5UTR inh	Ba/F3 V617F tox	aSyn UTR inh	KLF5 inh	IEC-6 cytotox	IEC-6 cytotox cf
Cc1cccc(NS(=O)(=O)c2nnc(NC(=O)C3CCCCC3)s2)c1	nt	nt	nt	6	-15	-2	nt
O=c1c(Br)c(Br)cnn1-c1ccccc1	50*	96*	101*	nt	-13	102*	46*
O=C(NCCc1cccc(Cl)c1)c1cccs1	4	-96	-2	-115	-89	-1	nt
COc1cc(OC)nc(-n2ncc(Br)c(Br)c2=O)n1	87*	94*	96*	nt	-20	56*	70*
Nc1cccc(C(=O)OCC(=O)Nc2cccc3c2C(=O)c2ccccc2C3=O)c1	4	10	1	16	-24	2	nt
CS(=O)(=O)NCc1ccc(C(=O)NC2CCCCC2)cc1	5	-3	4	22	-6	37*	11
COc1cccc(Oc2cnc(N)nc2-c2ccc(OC)cc2O)c1	62*	61*	68*	54	35	45*	33*
Cc1onc(-c2ccccc2)c1C(=O)Nc1cc(C(F)(F)F)ccc1N1CCOCC1	81*	70*	84*	29	44	77*	50*
O=C(CCl)Nc1ccc(-c2ccccc2)cc1	3	23	19	-20	-31	-5	nt
CCN(CC)CCNC(=O)CNC(=O)c1nn(-c2ccc(OC)cc2OC)c(=O)c2ccccc12	nt	nt	nt	-9	1	-2	nt
CC1=C(C(=O)OCc2ccc3c(c2)OCO3)C(c2ccc(F)cc2)NC(=O)N1 (centres undefined)	31*	44	52*	19	41	38*	47*
O=C(Nc1nc(NC(=O)c2ccco2)n(-c2ccccc2)n1)c1ccccc1	51*	46*	36*	79*	48	26*	41*
COc1ccc(C2=NOC(COc3ccc4c(C)cc(=O)oc4c3)C2)c(OC)c1 (centres undefined)	70*	73*	78*	83*	49	60*	56*
Cc1ccc(S(=O)(=O)N2CCCC2CNC(=O)C(=O)Nc2ccc(F)cc2)cc1 (centres undefined)	nt	nt	nt	-74	nt	nt	nt
Cc1ccc(Nc2nc(N/N=C/c3c[nH]c4ccccc34)nc(N3CCOCC3)n2)cc1	62*	32	80*	32	-30	90*	94*
COC(=O)c1ccc(NC(=O)c2nc(S(=O)(=O)Cc3cccc(C)c3)ncc2Cl)cc1	nt	nt	nt	?	14	43*	14
COC(=O)c1ccc(NS(=O)(=O)c2cc(-c3cc(C)no3)ccc2OC)cc1	nt	nt	nt	-26	50	63*	40*
Cc1ccc(Oc2nc3ccccn3c(=O)c2/C=C(\C#N)C(=O)NC2CCS(=O)(=O)C2)c(C)c1 (centres undefined)	nt	nt	nt	-16	-6	56*	34*
CCCCCC(=O)Nc1ccc(C(=O)COC(=O)c2ccccn2)cc1	nt	nt	nt	-4	nt	nt	nt
COc1ccc(/C=N/NC(=O)c2[nH]c3ccc(Cl)cc3c2-c2ccccc2)c(C(=O)O)c1OC	nt	nt	nt	0	-9	88*	12
Cc1cccc(OC(=O)Cn2c(C(F)(F)F)nc3ccccc32)c1	4	-11	2	20	-17	-3	nt
CC(C)C(=O)NC(c1cccc([N+](=O)[O-])c1)c1ccc2cccnc2c1O (centres undefined)	nt	nt	nt	91*	79*	25*	67*
CC(C)OC(=O)c1ccc2nc3ccccc3nc2c1	nt	nt	nt	35	-150	24*	20
CC(OC(=O)c1cccc(S(=O)(=O)N2CCCC2)c1)C(=O)c1ccccc1 (centres undefined)	nt	nt	nt	-8	-21	-6	nt
COc1ccc(-n2cc(-c3ccc(C)cc3)[n+]3c2SCC3)cc1	71*	-2	94*	-23	0	27*	21
SMILES	BaF3 tox	APP 5UTR inh	Ba/F3 V617F tox	aSyn UTR inh	KLF5 inh	IEC-6 cytotox	IEC-6 cytotox cf
CN1/C(=C/C=C(C#N)C#N)C(C)(C)c2ccccc21	0	-6	-3	-4	1	-1	nt
COc1ccccc1/C=C/c1nc2ccccc2c(=O)o1	nt	nt	nt	-107	-127	6	nt
Cc1ccc(S(=O)(=O)Nc2cc3c4c(c2)CCN4C(=O)CC3)cc1	nt	nt	nt	1	nt	nt	nt
CC(=O)Nc1ccc(S(=O)(=O)N(C)c2ccccc2)cc1	-1	-11	-1	17	-32	0	nt
CC(O)(CS(=O)(=O)Cc1ccccc1)c1ccccc1Cl (centres undefined)	nt	nt	nt	-3	6	-3	nt
COc1ccc(C(=O)N2CCN(c3ncnc4c(-c5ccccc5)nsc34)CC2)cc1	-3	-4	-2	15	-4	11	nt
CC1CCCN(S(=O)(=O)c2ccc(NC(=O)C3CC(=O)N(c4ccccc4)C3)cc2)C1 (centres undefined)	nt	nt	nt	15	8	0	nt
CCOc1ccc(C2=Nn3c(nnc3-c3ccc(OC)cc3)SC2)cc1	57*	95*	73*	84*	-5	34*	52*
CCc1nc2ccccc2c2nc3ccccc3n12	7	2	5	-50	-23	5	nt
COc1ccc(Nc2nc(-c3ccncc3)nc3ccccc23)cc1	nt	nt	nt	-7	-34	30*	19
c1ccc(-c2nnc(-c3ccccn3)nn2)nc1	nt	nt	nt	-122	nt	nt	nt
Cc1cc(NC(=O)CSc2nc3ccccc3c(=O)n2C2CCCC2)no1	8	-9	13	86*	31	63*	56*
Cc1cc2nc(C3CCN(Cc4nnnn4Cc4cccs4)CC3)[nH]c2cc1C	7	4	2	63*	-11	46*	34*
CN1C(=O)/C(=C/c2ccc(C(=O)Nc3ccc(O)cc3C(=O)O)cc2)SC1=S	nt	nt	nt	-14	-16	-3	nt
C(=C\c1ccccc1)/CSc1nnc(-c2ccncc2)n1Cc1ccco1	4	-13	3	0	-6	7	nt
CCn1c(=O)cc(SCC(=O)NCCCN2CCN(c3ccccc3F)CC2)c2ccccc21	18	11	11	-41	-14	22*	27*
COc1ccc(CNC(=O)C(C)OC(=O)CO/N=C(\C)c2ccc3c(c2)OCO3)cc1 (centres undefined)	nt	nt	nt	1	nt	nt	nt
CCN(CC)CCCNC1=C(Cl)C(=O)c2ccccc2C1=O	-1	6	5	76*	-3	88*	77*
Cc1c(C(=O)N2CCCCCC2)c(S(=O)(=O)Nc2ccc(F)cc2)c(C)n1C	nt	nt	nt	8	-13	-1	nt
COc1ccc(-c2nc3ncccc3o2)cc1NC(=O)c1ccco1	nt	nt	nt	-23	-31	2	nt
O=C(Cn1nc(CNc2ccc(Cl)cc2)[n+]2c1CCCCC2)c1ccc(Br)cc1	0	-13	-2	5	10	8	nt
Cc1ccc(C2NC(=O)c3ccccc3N2)s1 (centres undefined)	80*	18	83*	-168	43	73*	8
COc1cc(C(=O)NCc2ncccc2C)ccc1OC1CCN(C(C)=O)CC1	nt	nt	nt	14	-38	7	nt
COc1ccc(CN(C)C(=O)c2cccc(C(=O)N(C)Cc3ccc(OC)cc3)c2)cc1	nt	nt	nt	20	-31	-8	nt
Cc1ccc(Nc2nnc(SCC(=O)Nc3cc(C(=O)O)ccc3C)s2)c(C)c1	-3	nt	-2	-3	-25	1	nt
CCC(C)[C@H](NC(=O)OC(C)(C)C)C(=O)NCC1CCC(C(=O)N[C@@H](Cc2ccccc2)C(=O)O)CC1 (some centres undefined)	nt	nt	nt	1	-30	0	nt
Cc1ccc(C(=O)c2cc([N+](=O)[O-])ccc2N2CCN(C)CC2)cc1	26	63*	6	?	15	44*	38*

Screening data from PubChem BioAssay.
